Hits are enriched below; roughly 7.9% of the tested compounds scored in any of these assays.
HT1080 IDH1KD tx – toxicity to HT-1080 IDH1 knockdown cells (counter line); HT-1080 IDH1 knockdown viability, ATP luminescence, 48 h; Potency, µM (titrated, usually from 46.1 µM), for inactives: top-dose activity, negative = toxicity, actives largely listed as cytotoxic; 360,000 compounds, 2% hits;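 also: 0% = DMSO wells and -100% = cell-free medium wells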
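CellTiter-Glo luminescence after 48 h compound exposure at 37 degrees C of IDH1-knockdown HT-1080 cells in 5% FBS RPMI. %Activity scaled between DMSO wells and cell-free media wells, with curves fitted and assigned curve classes.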
KB-V1 cytotox – KB-V1 MDR subline cytotoxicity | 400,000 compounds, 3.4% hits | Potency, µM (top dose mostly 46.1 µM), most hits filed as cytotoxic | AID 1347076 | KB-V1 MDR cells viability, CellTiter-Glo, 72 h; also: % is scaled to controls: 0 for no effect and ±100 for the full control effect; nearly all actives have a fitted effect of over 60% in size
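In this primary screen, KB-V1 cells overexpressing P-gp are incubated with library compounds (lowest to highest concentration) for 72 h at 37 degrees C before a luminescent ATP viability read.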
HT1080-NT tox – kills 2HG-producing HT-1080-NT fibrosarcoma cells | HT-1080-NT fibrosarcoma viability, CellTiter-Glo ATP luminescence, 48 h | Potency, µM (highest dose often 46.1 µM), for inactives: top-dose activity, negative = less viability, usual class: cytotoxic | 360,000 compounds, 1.6% hits;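 also: NT is the 2HG producing partner of a matched IDH1 knockdown line; 0% = DMSO-treated cells and -100% = media-only wells without cells; nearly all actives have a fitted effect of over 55% in size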
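Fibrosarcoma NT cells, 750 per well in 5% FBS RPMI, were exposed to compound for 48 hours. Viability: CellTiter-Glo luminescence.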
KB-3-1 cytotox – kills parental KB-3-1 adenocarcinoma cells; Potency, µM (doses to about 46.1 µM), actives largely listed as cytotoxic; 400,000 compounds, 1.4% hits; KB-3-1 viability, CellTiter-Glo ATP luminescence, 72 h; also: % is scaled to controls: 0 for no effect and ±100 for the full control effect; nearly all actives have a fitted effect of over 60% in size
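KB-3-1 parental drug-naive adenocarcinoma cells in DMEM/10% FBS, incubated 72 h at 37 C with pin-transferred compounds across a concentration series. Viability by CellTiter-Glo luminescence; concentration-response curves fitted after normalization.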
SW480 rereplic – inducers of DNA re-replication in SW480 colon cancer cells; SW480 DNA re-replication, Hoechst DNA content imaging, 48 h; Potency, µM (doses to about 46.1 µM), for inactives: at the top dose re-replication activation, actives largely listed as activators; 340,000 compounds, 1.8% hits; AID 624297; also: % of control where 0% means no effect; nearly all actives have a fitted effect of over 55% in size
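Image-based read-out: total Hoechst fluorescence of nuclei (405 nm excitation, 500-530 nm emission), with hits raising the fraction of high-intensity nuclei. SW480 colon cells incubated 48 hr with compounds at 37 C.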
MCF10A rerep – DNA re-replication induction in MCF 10a cells; MCF 10A DNA re-replication, Hoechst nuclear intensity, 48 h; Potency, µM (highest dose often 46.1 µM), without a hit: top-dose activity, positive = re-replication, hits mostly activators; 350,000 compounds, 2.9% hits; AID 624296; also: % of control where 0% means no effect; nearly all actives have a fitted effect of over 50% in size
Active calls of the source: *; i = inactive; ? = inconclusive; / = no result shown. Calls follow the shape of the dose curve; as a rule, active = well fitted curve in the direction sought with a large enough effect; inconclusive = small, poorly fitted or top-dose-only effect, or another doubt; inactive = no such curve, though single readings can be large; an effect the other way counts as inactive or inconclusive. Potency is read from the fitted curve at half-maximal effect.

SMILES	HT1080 IDH1KD tx	KB-V1 cytotox	HT1080-NT tox	KB-3-1 cytotox	SW480 rereplic	MCF10A rerep
Cc1csc(NC(=O)CSc2ncnc3c2cnn3-c2ccccc2Cl)n1	?	?	?	?	21%	22µM*
Cc1cc2c(cc1C)N(C(=O)CSC1=NCCS1)C(C)(C)c1ssc(=S)c1-2	?	16µM*	-28%	i	10%	4%
Cn1cnc([N+](=O)[O-])c1S(=O)(=O)Oc1ccc(Cl)cc1	16µM*	?	21µM*	?	5.8µM*	6.5µM*
COc1ccc(NC(=O)C2CCCN(C(=O)NC3CCCCC3)C2)cc1OC (stereo not given)	10%	15µM*	1%	i	1%	2%
COCCn1nnnc1C(c1cc2cc(OC)ccc2[nH]c1=O)N1CCC(Cc2ccccc2)CC1 (stereo not given)	-2%	?	0%	?	19%	?
COCCOC(=O)c1c(C)oc2ccc(OS(C)(=O)=O)cc12	0%	?	9%	?	-25%	17%
CN1CCN(C(=O)Cn2ncc3c4ccccc4n(Cc4ccc(Cl)cc4)c3c2=O)CC1	/	i	/	i	/	/
CCc1c(C)sc(NC(=O)c2cc(-c3ccc(O)cc3)on2)c1C#N	-5%	i	2%	i	15µM*	12µM*
COc1ccc(Cl)cc1NC(=O)Nc1ccc(Br)cn1	18µM*	i	?	i	?	1%
CC(C)(C#CC(O)(c1ccccc1)c1ccccc1)N1CCCCC1	-10%	i	-10%	i	-2%	4%
CCN(c1ccccc1)S(=O)(=O)c1cc(C(=O)Nc2cccc(Cl)c2)ccc1F	?	21µM*	?	?	?	?
CCOCCCn1c(C)nc2c(c1=O)c1nc3ccccc3nc1n2CCC1=CCCCC1	?	18µM*	?	?	?	?
COc1ccccc1NC(=O)N1CCN(c2cccc(C(F)(F)F)c2)CC1	0%	?	11%	i	-5%	?
CC(C)(C)C1CCC(OCC(O)CN2CCN(c3ccccn3)CC2)CC1 (stereo not given)	?	16µM*	?	?	8%	?
O=C(CN1c2ccccc2Sc2ccccc21)NNC(=S)Nc1ccc(Cl)cc1Cl	?	13µM*	?	21µM*	0%	?
Cc1cccnc1C(NC(=O)C1CCN(Cc2ccccc2)CC1)c1ccc(F)cc1 (stereo not given)	-28%	?	-37%	?	/	/
Cc1ccccc1C(=O)Nc1ccccc1C(=O)OCc1cc(=O)n2ccsc2n1	/	i	/	i	/	/
CCOC(=O)c1ccc(NC(=O)C(C)N(c2ccc(OCC)cc2)S(C)(=O)=O)cc1 (stereo not given)	/	i	/	i	/	/
COc1ccc(-c2nc(SCC(=O)NCc3ccco3)c(-c3ccccc3)[nH]2)cc1OC	4%	i	5%	i	1%	21µM*
CCN(CC)CCNc1ccc(C)c2sc3ccc(O)cc3c(=O)c12	?	4.6µM*	-23%	?	?	5%
O=C(O)CN1CCN(CC(=O)O)CCN(CC(=O)O)CCN(CC(=O)O)CC1	16%	i	29%	i	-7%	-4%
CCCCn1nc(NC(=O)CCC)c2cc3cc(OC)ccc3nc21	-14%	?	-14%	i	?	?
CCCCCc1ccc(C)cc1O	/	/	/	/	1%	4%
Cn1nnnc1Sc1ncnc2scc(-c3ccccc3C(F)(F)F)c12	/	?	/	16µM*	?	79%
COc1ccc(C(C)=O)cc1	/	i	/	i	/	/
SMILES	HT1080 IDH1KD tx	KB-V1 cytotox	HT1080-NT tox	KB-3-1 cytotox	SW480 rereplic	MCF10A rerep
COc1ccc(-c2oc3cccnc3c2/C=C/c2ccc(OC)c(OC)c2)cc1	-6%	i	-12%	i	1.6µM*	?
Cc1cccc(OCC(=O)Nc2ccc3c(c2)OCO3)c1C	5%	i	11%	i	-10%	11%
Cc1cnc(Nc2nc3ccccc3o2)nc1C(=O)Nc1cccc(C(F)(F)F)c1	-4%	15µM*	-14%	16µM*	?	?
CCOc1ccc(-n2nc3ccc(N)cc3n2)cc1	1%	i	4%	i	?	18µM*
COCCCNC(=O)C1CCCN(S(=O)(=O)c2ccc3c(c2)oc(=O)n3C)C1 (stereo not given)	/	?	/	i	/	/
CCOC(=O)Cn1c(=O)n(-c2ccccc2OC)c2nc(-c3ccccc3C)nc(C(N)=O)c21	/	i	/	i	/	/
COc1cc(C(=O)Nc2nc(C)c(Cc3ccc4c(c3)OCO4)s2)cc(OC)c1OC	4.6µM*	1.5µM*	4.1µM*	i	5.8µM*	2.6µM*
CCOc1ccc(-c2nc(N)ncc2-c2ccc(OC)cc2)c(O)c1	1%	7.3µM*	-8%	?	?	-53%
CCOC(=O)c1ccc(N=c2sc(C(=O)OC)cc(=O)n2-c2ccc(C(=O)OCC)cc2)cc1	?	?	16µM*	?	?	?
CCCn1c(/C=C/c2ccccc2)nc2ccccc21	10µM*	i	10µM*	i	?	23µM*
COc1ccc(NC(=S)N(C)CC2COc3ccccc3O2)cc1 (stereo not given)	5%	?	6%	i	-20%	0.65µM*
CCOC(=O)/C=C1\CN(Cc2cc(OC)c(OC)c(OC)c2)S(=O)(=O)c2ccc(C(F)(F)F)cc21	-6%	?	0%	?	?	1%
O=S(=O)(NC1CCCCC1N1CCCCC1)c1ccccc1 (stereo not given)	14%	i	7%	i	-11%	5%
CC(C)=N/N=c1\scc(C)n1Cc1ccco1	1%	i	2%	i	-6%	14%
Cc1ccc(C(=O)OCC(=O)N2CCOCC2)cc1	6%	i	6%	i	-8%	4%
COc1ccc(CNC(=O)Nc2nc(C(N)Cc3ccc(F)cc3)cs2)cc1 (stereo not given)	13µM*	i	?	?	/	/
Cc1cc(C)nc(Nc2ncc(O)n2-c2ccc(C)c(Cl)c2)n1	14%	i	16%	i	-11%	2%
CC1(C)c2ccccc2C(=O)c2ccccc21	2%	i	8%	i	-4%	5%
CCn1nc(NC(=O)c2ccncc2)c2cc3cc(C)ccc3nc21	0%	i	-7%	i	?	8.2µM*

From PubChem
